In PubChem BioAssay (Tox21) one finds Potency data, which are given here for 40 compounds.

Records with an inconclusive call do not appear. Where a call stands in place of a potency, no number is given. Activity calls are given as the source filed them. Calls come from the whole dose curve; as a rule, active = well fitted cell-killing curve with a large enough effect in the repeat runs; inconclusive = weak or mixed curves, or effect the other way; inactive = no such curve, though single readings can be large or run the other way.

A short description of the test: qHTS assay to identify small molecule agonists of the RXR signaling pathway - cell viability counter screen (AID 1159529). Note: nearly all actives have a fitted effect of over 50% in size. As to conditions: RXR-alpha-bla HEK293T viability, CellTiter-Glo, 16 h; series mostly up to 76.8 µM. From the text: National Center for Advancing Translational Sciences [NCATS]
NIH Chemical Genomics Center [NCGC]
U.S. Environmental Protection Agency [EPA]
National Institutes of Environmental Health Sciences [NIEHS]
National Toxicology Program [NTP]
U.S. Food and Drug Administration [FDA]
The Retinoid X receptor (RXR), a nuclear hormone receptor expressed in liver, spleen, placenta, epidermis, central nervous system. These receptors are able to form homo and heterodimers with other nuclear receptors and due to this heterodimerizing ability, RXR functions as master regulators producing diverse physiological effects. Three subtypes of RXR exist; alpha, beta and gamma. Retinoid X receptor alpha (RXR-alpha) has potential roles in metabolic signaling pathways, skin alopecia, dermal cysts, cardiac development, insulin sensitization etc. Therefore screening environmental chemicals on RXR-alpha signaling can be used for the studies focused on such therapeutic applications. For quantification of RXR-alpha ligands signaling, GeneBLAzer RXR alpha-UAS-bla HEK 293T (Life Technologies, Carlsbad, CA) cells containing a beta-lactamase reporter-gene under control of Retinoid X receptor-alpha response element were used to screen Tox21 10K library. The cytotoxicity of the Tox21 compound library against the RXR-alpha HEK 293T cell line was tested in parallel by measuring cell viability using CellTiter-Glo assay (Promega Corporation, Madison, WI) in the same wells.
Tox21 Assay Protocol Summary:
RXR-alpha HEK 293T cells were dispensed at 2,000 cells/6 uL of assay medium containing 2% charcoal-stripped FBS using a Multidrop Combi (ThermoFisher Scientific, Waltham, MA) dispenser. The assay was performed in black wall/clear-bottom 1536-well plates (Greiner Bio-One North America Inc. Monroe, NC). Tetraoctyl ammonium bromide was used as a positive control in the cytotoxicity screen. After the assay plates were incubated at 37 C and 5% CO2 for 5 hr, 23 nL of compounds dissolved in DMSO, positive control or DMSO only were transferred to the assay plate by a Pintool station (Kalypsys, San Diego, CA). The assay plates were incubated at 37 C and 5% CO2 for 16 hr. One uL of LiveBLAzer B/G FRET substrate (Life Technologies) was added using a Flying Reagent Dispenser (FRD) (Aurora Discovery, San Diego, CA) and the plates were incubated at room temperature for 2 hr. Fluorescence intensity (405 nm excitation, 460/530 nm emission) was measured using an Envision plate reader (PerkinElmer, Shelton, CT). For cytotoxicity, 4 uL/well of CellTiter-Glo reagent was added into the assay plates using an FRD. After 30 min incubation at room temperature, the luminescence intensity was measured using a ViewLux plate reader (PerkinElmer).
Turning to `Nc1ccc(Br)cc1`, the Potency result was “inactive”. Under `CC(C)(Cl)Cl` stands “inactive”.

Regarding `Cc1ccc([N+](=O)[O-])cc1C`, the Potency result is “inactive”. Turning to `c1cc2c3c(cccc3c1)CC2`, the Potency result was “inactive”. Turning to `COC(=O)NC(=S)Nc1ccccc1NC(=S)NC(=O)OC`, the Potency result is “inactive”.

For the compound `O=C(O)c1ccccn1`, the Potency entry was “inactive”. Take `O=C1CCCN1`: the Potency result was “inactive”. `CC(C)OC(=O)Nc1cccc(Cl)c1`: the Potency result was “inactive”. Then `Cc1cc(-c2cc(C)c(N)c(C)c2)cc(C)c1N`, with “inactive”; and `O=NN1CCCCCCC1`, with “inactive”; and `CCN(CC)c1ccccc1`, with “inactive”.

Consider `Nc1c(Cl)c(Cl)nc(C(=O)O)c1Cl`, for which the Potency result was “inactive”.

As to `Nc1ccc(Oc2ccc(N)cc2)cc1`, the Potency result was “inactive”. Then `Cc1ccc(N)cc1N`, with “inactive”.

With `ClCCBr`, the Potency entry is “inactive”. With `CC(C)C#N`, the Potency result is “inactive”.

Consider `OCCN(CCO)CCO`, for which the Potency result is “inactive”.

Take `CC1OC(C)OC(C)O1` (stereo not given): the Potency result was “inactive”.

For the compound `CN(C)[C@@H]1C(=O)C(C(N)=O)=C(O)[C@@]2(O)C(=O)C3=C(O)c4c(O)cccc4[C@@](C)(O)[C@H]3C[C@@H]12`, the Potency entry is “inactive”. Under `CCCCN(CC)C(=O)SCCC` stands “inactive”; under `C=CCO`, “inactive”; under `[N-]=[N+]=[N-]`, “inactive”. Under `CC(C)OC(=O)Nc1ccccc1` stands “inactive”; under `O=c1n(Cl)c(=O)n(Cl)c(=O)n1Cl`, “inactive”; under `COc1ccc2c3c1O[C@H]1[C@@H](O)C=C[C@H]4[C@@H](C2)N(C)CC[C@@]341`, “inactive”. In the case of `CC(C)N1C(=O)c2ccccc2NS1(=O)=O`, the Potency result was “inactive”. Then `CCOP(=S)(OCC)SCCSCC`, with “inactive”; and `O=NN1CCCC1`, with “inactive”.

Regarding `CCCN(CCC)c1c([N+](=O)[O-])cc(C(F)(F)F)cc1[N+](=O)[O-]`, the Potency result is “inactive”.

`CN=C=S`: the Potency entry is “inactive”. Then `CCNc1nc(NC(C)C)nc(SC)n1`, with “inactive”; and `COC(=O)c1ccccc1C(=O)OC`, with “inactive”; and `COCCl`, with “inactive”.

Turning to `CC(C)=C[C@@H]1[C@@H](C(=O)OCc2coc(Cc3ccccc3)c2)C1(C)C`, the Potency entry is “inactive”. Regarding `Clc1ccccc1Cl`, the Potency entry was “inactive”. Consider `CC(C#N)CCC#N` (stereo not given), for which the Potency entry is “inactive”. Under `O=c1[nH]c(=O)[nH]c(=O)[nH]1` stands “inactive”; under `OC(O)C(Cl)(Cl)Cl`, “inactive”; under `CNC(=O)Oc1ccccc1OC(C)C`, “inactive”. In the case of `CCOP(OCC)OCC`, the Potency result was “inactive”.
